The text below walks through data of PubChem BioAssay.

Assay [1] in a line: reduced mouse 2C T cell binding to pMHC/ICAM-1 vesicles – MLPCN validation set, flow cytometry, LFA-1/ICAM-1 modulator project, pilot screen (AID 2523;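 active = response below a set limit, under 55% cells CD8-positive and vesicle-bound, and CD8 cells' 90th-percentile brightness under 279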;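 as to vesicle binding response: mean PE anti-B7-1 fluorescence of CD8+ cells relative to row control; 100% = QL9-loaded vesicles with DMSO vehicle in the same plate row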). The note with it: 2C mouse CD8+ T cells, at 7 µM, stronger effect = lower value; double positive events: measured here: CD8+/vesicle+ event percentage. A general note: A flow cytometer gives signals particle by particle.
Assay [2] addresses Integrin beta-1 (Homo sapiens) + Integrin alpha-4 (Homo sapiens) (UniProt P13612+P05556). The assay can be described thus: alpha4beta1 integrin LIBS antibody binding reduction – U937 cells, HUTS-21 mAb, flow cytometry, validation set, VLA-4 allosteric modulator project, pilot screen (AID 2674;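 active = inhibition above 50%, about 3 SD of the validation set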;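 also: antibody binding induced by the VLA-4 ligand LDV present at three times its Kd; 0% = LDV ligand with antibody and no compound and 100% = antibody without LDV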). The note with it: HUTS-21 LIBS mAb binding, at 6.7 µM, stronger effect = higher value, binding induced by LDV ligand.

Assay [3] can be described thus: calorie-restriction mimetic ROS inhibitors, yeast – validation compound set, pilot screen (AID 2706;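 active = superoxide response below 65% of plate, a cut near 3 SD across the whole screen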;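 also: yeast exposed to compound for one week at 30 degrees C before staining; 100% = mean of all compound wells on the same plate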). Particulars: S. cerevisiae aging, superoxide DHE fluorescence; at 10 µM, stronger effect = lower value.
The target of assay [4] is Beta-adrenergic receptor kinase 1 (Homo sapiens) (UniProt P25098). As to the kind of experiment: GRK2 binders displacing RNA aptamer, biochemical, validation, human GRK2, bead flow cytometry (AID 488806;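 active = aptamer binding inhibition above 30%, about 3 SD of noise from non-fluorescent compounds; inactive = inhibition at or below 30%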). Particulars: bead-bound GRK2, FAM-aptamer displacement, at 10 µM, stronger effect = higher value.
Beta-adrenergic receptor kinase 1 (Homo sapiens), sequence (P25098 whole entry, looked up): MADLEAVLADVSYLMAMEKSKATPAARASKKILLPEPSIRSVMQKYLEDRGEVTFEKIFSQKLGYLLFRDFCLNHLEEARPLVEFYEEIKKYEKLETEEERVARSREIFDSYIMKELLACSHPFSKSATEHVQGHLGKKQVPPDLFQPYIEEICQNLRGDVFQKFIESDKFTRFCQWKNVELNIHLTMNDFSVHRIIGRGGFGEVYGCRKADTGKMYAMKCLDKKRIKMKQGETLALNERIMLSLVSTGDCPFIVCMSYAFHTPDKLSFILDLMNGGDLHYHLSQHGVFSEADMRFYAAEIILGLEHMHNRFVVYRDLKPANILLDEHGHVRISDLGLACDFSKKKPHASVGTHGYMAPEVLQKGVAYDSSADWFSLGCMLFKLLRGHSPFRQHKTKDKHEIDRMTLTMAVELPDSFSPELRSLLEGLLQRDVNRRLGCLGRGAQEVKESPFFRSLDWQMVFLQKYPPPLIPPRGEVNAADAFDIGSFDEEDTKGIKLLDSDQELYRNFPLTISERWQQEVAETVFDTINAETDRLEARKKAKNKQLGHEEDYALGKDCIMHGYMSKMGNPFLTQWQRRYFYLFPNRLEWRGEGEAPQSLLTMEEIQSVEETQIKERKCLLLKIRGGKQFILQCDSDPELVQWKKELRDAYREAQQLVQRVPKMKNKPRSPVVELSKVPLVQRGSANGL
For assay [5], the target named is AP-2 complex subunit beta (Homo sapiens) (UniProt P63010). As to the kind of experiment: beta-arrestin/AP2 interaction blockers – biochemical, validation set, GST-AP2 beads, flow cytometry, pilot screen (AID 504541;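 active = inhibition above 54%, about 3 SD of non-fluorescent compounds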;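 also: AP2 carries R879A mutation and is captured from E. coli lysate; bead-bound FITC arrestin peptide fluorescence measuring arrestin peptide binding to AP2; 0% = DMSO wells and 100% = excess unlabeled arrestin peptide control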). The note with it: FITC arrestin peptide, at 10 µM, stronger effect = higher value, AP2 beta2 appendage fragment, R879A mutant.
AP-2 complex subunit beta (Homo sapiens), sequence (P63010 whole entry, looked up, the tested form may be a part, one chain of several): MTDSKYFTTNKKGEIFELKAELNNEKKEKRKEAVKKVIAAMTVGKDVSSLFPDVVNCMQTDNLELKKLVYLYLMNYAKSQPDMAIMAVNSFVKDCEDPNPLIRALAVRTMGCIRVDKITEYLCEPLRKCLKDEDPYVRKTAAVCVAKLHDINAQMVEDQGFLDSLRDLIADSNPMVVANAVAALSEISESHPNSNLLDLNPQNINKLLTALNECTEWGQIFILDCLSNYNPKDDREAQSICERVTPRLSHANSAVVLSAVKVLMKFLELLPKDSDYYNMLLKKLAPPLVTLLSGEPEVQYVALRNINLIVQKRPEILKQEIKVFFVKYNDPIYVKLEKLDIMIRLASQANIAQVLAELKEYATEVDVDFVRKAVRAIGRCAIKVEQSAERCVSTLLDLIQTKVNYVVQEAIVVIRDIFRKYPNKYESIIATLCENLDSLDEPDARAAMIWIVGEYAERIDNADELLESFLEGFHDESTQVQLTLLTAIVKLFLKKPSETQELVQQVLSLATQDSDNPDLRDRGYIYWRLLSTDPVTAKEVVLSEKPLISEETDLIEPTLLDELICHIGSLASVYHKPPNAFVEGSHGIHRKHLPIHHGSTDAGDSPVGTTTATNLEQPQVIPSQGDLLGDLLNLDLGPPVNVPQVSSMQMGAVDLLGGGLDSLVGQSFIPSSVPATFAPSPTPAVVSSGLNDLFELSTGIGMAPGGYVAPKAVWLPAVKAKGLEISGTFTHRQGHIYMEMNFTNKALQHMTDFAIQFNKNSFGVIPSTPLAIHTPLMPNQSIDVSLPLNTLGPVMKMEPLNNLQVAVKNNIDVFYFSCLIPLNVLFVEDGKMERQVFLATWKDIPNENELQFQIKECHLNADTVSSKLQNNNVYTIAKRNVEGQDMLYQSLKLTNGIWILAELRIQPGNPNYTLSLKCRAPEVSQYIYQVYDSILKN
Assay [6] in a line: cytosolic pH regulators acting via V-ATPase – S. cerevisiae, pHLuorin, HTS validation (AID 504600).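 Also: plate controls were DMSO for no effect and reference compound for full effect.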 The note with it: V-ATPase proton transport, at 10 µM, stronger effect = higher value.
In assay [7] the test system is anti-desmoglein-3 scFv antibody binding to human DSG3. The assay can be described thus: blockers of pathogenic pemphigus antibody–desmoglein-3 binding – biochemical, validation compound set, bead-based, flow cytometry, pilot screen (AID 588368;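 active = binding below the plate cutoff, the plate median minus 3 SD, with a reading above zero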;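 also: signal is the median channel fluorescence of bead-bound GFP antibody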). The note with it: Protein G beads, DSG3-Fc, scFv-GFP binding, at 10 µM, stronger effect = lower value.
Assay [8] in a line: Nile Red efflux blockade in pump-expressing yeast – validation compound set, multiplex, phenotypic, pilot screen (AID 588506;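 active = efflux inhibition above 0.42, the validation set average plus 4 SD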;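 also: Nile Red retained in cells so higher fluorescence means more efflux inhibition; 0 = negative control wells and 1 = enniatin B 25 µM full block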). Particulars: S. cerevisiae pump-expressing triplex, Nile Red efflux flow cytometry; at 10 µM; stronger effect = higher value; the pumps come from Candida albicans.
For assay [9], the target named is ATP-binding cassette sub-family B member 6 (Homo sapiens) (UniProt Q9NP58). As to the kind of experiment: blockers of ABCB6-driven porphyrin uptake – K562-ABCB6 cells, flow cytometry, validation set, pilot screen (AID 588550;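 active = inhibition above the screen-wide mean plus 3 SD, about 51%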;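 also: 0% = DMSO wells and 100% = benzethonium chloride 70 µM positive control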). The note with it: K562-ABCB6 porphyrin accumulation, 1 h, at 10 µM, stronger effect = higher value.
ATP-binding cassette sub-family B member 6 (Homo sapiens), sequence (Q9NP58 whole entry, looked up): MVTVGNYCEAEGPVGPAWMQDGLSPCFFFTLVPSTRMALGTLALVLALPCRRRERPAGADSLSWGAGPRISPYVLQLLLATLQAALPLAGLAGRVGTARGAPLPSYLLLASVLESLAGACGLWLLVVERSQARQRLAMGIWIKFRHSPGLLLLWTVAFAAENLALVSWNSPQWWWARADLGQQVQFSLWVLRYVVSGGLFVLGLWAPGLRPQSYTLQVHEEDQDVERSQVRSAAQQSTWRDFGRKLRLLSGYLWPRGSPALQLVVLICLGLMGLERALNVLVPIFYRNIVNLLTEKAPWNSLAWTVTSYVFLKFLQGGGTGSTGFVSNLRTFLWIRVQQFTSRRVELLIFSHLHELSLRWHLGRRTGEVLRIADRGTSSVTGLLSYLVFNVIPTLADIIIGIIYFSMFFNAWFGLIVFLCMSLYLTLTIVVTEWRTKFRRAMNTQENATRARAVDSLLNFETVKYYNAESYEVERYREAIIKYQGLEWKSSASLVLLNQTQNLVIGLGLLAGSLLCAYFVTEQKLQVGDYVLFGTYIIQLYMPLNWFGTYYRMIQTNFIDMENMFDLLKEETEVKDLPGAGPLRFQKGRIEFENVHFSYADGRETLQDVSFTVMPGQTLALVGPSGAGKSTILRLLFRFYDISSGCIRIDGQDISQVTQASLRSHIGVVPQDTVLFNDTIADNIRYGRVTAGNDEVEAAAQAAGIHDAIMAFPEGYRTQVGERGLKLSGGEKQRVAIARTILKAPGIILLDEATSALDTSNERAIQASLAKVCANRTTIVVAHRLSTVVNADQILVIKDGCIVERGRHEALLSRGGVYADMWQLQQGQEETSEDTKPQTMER
Assay [10] is described as follows: AML differentiation inducers, ER-HoxA9 marrow cells – cell-based, GFP/MAC1 double positive, flow cytometry, validation set, primary screen (AID 588685;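 active = differentiation response of at least 50%, scaled between solvent and reference control, from cells with both markers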;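 also: compound exposure lasts four days before antibody staining and flow analysis; 0% = DMSO wells and 100% = 5 µM fulvestrant positive control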). The note with it: stronger effect = higher value, normalized: vehicle 0, fulvestrant 100.

Active and inactive are the calls of the source. Rule as the data show it, unless noted: active = response above about 15%; inactive = the rest.

Integrin beta-1 (Homo sapiens) + Integrin alpha-4 (Homo sapiens), sequence (P05556 whole entry, looked up): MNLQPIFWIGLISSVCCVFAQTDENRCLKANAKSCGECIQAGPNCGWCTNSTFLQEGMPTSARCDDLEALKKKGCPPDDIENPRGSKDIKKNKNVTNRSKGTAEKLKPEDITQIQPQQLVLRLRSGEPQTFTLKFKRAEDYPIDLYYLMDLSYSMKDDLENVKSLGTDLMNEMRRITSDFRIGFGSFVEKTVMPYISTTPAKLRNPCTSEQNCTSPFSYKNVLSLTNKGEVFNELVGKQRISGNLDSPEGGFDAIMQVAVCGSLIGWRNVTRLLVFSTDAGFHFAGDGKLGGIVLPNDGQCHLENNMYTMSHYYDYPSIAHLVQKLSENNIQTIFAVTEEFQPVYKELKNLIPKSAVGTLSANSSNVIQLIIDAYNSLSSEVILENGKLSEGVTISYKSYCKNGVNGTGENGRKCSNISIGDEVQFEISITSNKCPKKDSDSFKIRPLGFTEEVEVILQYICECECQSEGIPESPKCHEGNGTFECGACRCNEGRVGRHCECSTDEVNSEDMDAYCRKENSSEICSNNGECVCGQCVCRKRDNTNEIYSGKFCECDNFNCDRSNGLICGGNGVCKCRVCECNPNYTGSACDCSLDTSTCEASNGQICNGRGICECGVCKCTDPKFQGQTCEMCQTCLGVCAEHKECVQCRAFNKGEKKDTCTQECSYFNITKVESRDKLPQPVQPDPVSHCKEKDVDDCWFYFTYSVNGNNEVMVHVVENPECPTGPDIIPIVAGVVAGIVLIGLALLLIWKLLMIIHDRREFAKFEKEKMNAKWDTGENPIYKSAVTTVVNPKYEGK
Integrin beta-1 (Homo sapiens) + Integrin alpha-4 (Homo sapiens), sequence (P13612 whole entry, looked up): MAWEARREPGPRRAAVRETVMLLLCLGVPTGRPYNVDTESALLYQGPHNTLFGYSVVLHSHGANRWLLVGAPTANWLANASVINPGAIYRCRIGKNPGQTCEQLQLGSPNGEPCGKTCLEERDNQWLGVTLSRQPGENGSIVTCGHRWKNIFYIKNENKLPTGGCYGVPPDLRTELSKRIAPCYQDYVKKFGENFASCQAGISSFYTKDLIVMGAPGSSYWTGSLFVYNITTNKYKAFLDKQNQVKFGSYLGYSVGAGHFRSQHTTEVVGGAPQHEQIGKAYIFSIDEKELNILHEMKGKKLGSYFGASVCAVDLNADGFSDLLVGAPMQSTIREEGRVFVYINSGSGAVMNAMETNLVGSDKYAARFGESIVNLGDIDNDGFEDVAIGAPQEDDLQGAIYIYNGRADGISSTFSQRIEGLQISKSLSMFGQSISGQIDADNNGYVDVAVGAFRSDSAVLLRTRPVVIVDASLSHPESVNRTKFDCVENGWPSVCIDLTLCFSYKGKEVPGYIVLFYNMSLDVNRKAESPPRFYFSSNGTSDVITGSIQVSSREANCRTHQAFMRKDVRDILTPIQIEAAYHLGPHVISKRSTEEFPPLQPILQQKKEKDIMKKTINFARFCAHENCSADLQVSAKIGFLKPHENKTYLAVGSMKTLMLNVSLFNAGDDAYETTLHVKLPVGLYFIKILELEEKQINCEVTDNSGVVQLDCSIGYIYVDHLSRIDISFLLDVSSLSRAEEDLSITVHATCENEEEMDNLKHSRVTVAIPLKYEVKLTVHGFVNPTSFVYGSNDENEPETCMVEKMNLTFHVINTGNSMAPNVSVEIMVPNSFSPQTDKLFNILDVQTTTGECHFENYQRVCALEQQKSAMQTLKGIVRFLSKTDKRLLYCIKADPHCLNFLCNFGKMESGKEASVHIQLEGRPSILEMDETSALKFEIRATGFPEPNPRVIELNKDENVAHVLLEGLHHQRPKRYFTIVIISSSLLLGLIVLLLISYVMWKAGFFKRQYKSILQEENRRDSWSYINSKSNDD

One may read the inhibition as the change of the read-out against control, counted positive when it falls. In the case of `COc1ccc(C(=O)OCc2cc3cccc(C)c3[nH]c2=O)cc1`, the double positive events in assay [1] was found to be 49.3%. For the same compound, in assay [1], the vesicle binding response is 163% (inactive). The inhibition in assay [2] is 5.36% (inactive); in [5] it was 8.12% (inactive); in assay [9] it was 8% (inactive). In assay [3], the superoxide response (% of plate) is 112% (inactive). Moreover, the aptamer binding inhibition in assay [4] is 0% (inactive). The response in assay [6] is -29% (inactive). Further, in [7], the binding (% of control) is 96.4% (inactive). In addition, the efflux inhibition (fraction of control) in assay [8] is 0.06 (inactive). Moreover, the differentiation response in [10] is -29.3% (inactive).

`CCNCCC(CCC(C)C)c1ccc2c(c1)OCO2` (configuration not stated) came in with a double positive events in [1] of 54.2%. Besides, in assay [1], the vesicle binding response was 233% (inactive). In addition, the inhibition in [2] was 9.09% (inactive); in assay [5], -9.39% (inactive); in [9], -3% (inactive). Further, the superoxide response (% of plate) in assay [3] is 103% (inactive). The aptamer binding inhibition in [4] is -1% (inactive). In [6], the response is -1.01% (inactive). Moreover, the binding (% of control) in assay [7] was 96.9% (inactive). Further, the efflux inhibition (fraction of control) in assay [8] was -0.16 (inactive). For the same compound, the differentiation response in [10] was 9.49% (inactive).

In assay [1], `C[C@]12CCC(=O)C[C@@H]1CC[C@@H]1[C@@H]2CC[C@]2(C)C=CC[C@@H]12` displayed a double positive events of 51.4%. Also, in [1], the vesicle binding response is 201% (inactive). Also, the values for the inhibition in [2], in [5] and in assay [9] were 5.36% (inactive), 2.65% (inactive) and 4% (inactive), respectively. The superoxide response (% of plate) in assay [3] is 111% (inactive). In assay [4], the aptamer binding inhibition was 2% (inactive). The response in assay [6] was 17% (active). In [7], the binding (% of control) is 103% (inactive). Further, the efflux inhibition (fraction of control) in assay [8] is 0.1 (inactive). Besides, the differentiation response in assay [10] is 28.9% (inactive).

Take `Cc1c(OCC(=O)NC(Cc2c[nH]c3ccc(O)cc23)C(=O)O)ccc2c3c(c(=O)oc12)CCC3` (configuration not stated): the double positive events in assay [1] came out at 51.4%. In addition, the vesicle binding response in [1] is 218% (inactive). Further, the inhibition in [2] was 6.29% (inactive); in assay [5], 3.65% (inactive); in assay [9], 11% (inactive). For the same compound, in assay [3], the superoxide response (% of plate) was 87.9% (inactive). Further, the aptamer binding inhibition in assay [4] is 3% (inactive). Besides, the response in assay [6] was 6.27% (inactive). Besides, the binding (% of control) in [7] is 101% (inactive). For the same compound, in [8], the efflux inhibition (fraction of control) is -0.5 (inactive). In addition, the differentiation response in assay [10] was -22.8% (inactive).

For `CC[C@H](CO)NCCN[C@H](CC)CO`, in [1], the double positive events was determined as 56.6%. Besides, the vesicle binding response in [1] was 193% (inactive). In addition, the inhibition in assay [2] was -2.11% (inactive); in assay [5], -14.5% (inactive); in assay [9], 12% (inactive). Also, in assay [3], the superoxide response (% of plate) is 112% (inactive). Moreover, the aptamer binding inhibition in assay [4] is -2% (inactive). The response in assay [6] is 2.83% (inactive). Moreover, the binding (% of control) in assay [7] is 112% (inactive). Further, in assay [8], the efflux inhibition (fraction of control) was 0.06 (inactive). Besides, in [10], the differentiation response is -19.6% (inactive).

In turn, `O=C(CCNNC(=O)c1ccncc1)NCc1ccccc1` registered a double positive events in [1] of 66.8%. The vesicle binding response in assay [1] is 184% (inactive). Moreover, the inhibition in assay [2] is 18.4% (inactive); in assay [5] it was 26.4% (inactive); in assay [9], 5% (inactive). In assay [3], the superoxide response (% of plate) is 101% (inactive). The aptamer binding inhibition in assay [4] was -1% (inactive). Moreover, the response in assay [6] is 1.75% (inactive). Moreover, the binding (% of control) in [7] is 99% (inactive). Also, in assay [8], the efflux inhibition (fraction of control) is 0.48 (active). Further, in [10], the differentiation response was -24.4% (inactive).

As to `COC(=O)c1[nH]c2ccc(F)cc2c1NC(=O)C1=COCCO1`, the double positive events in assay [1] was determined as 55.5%. The vesicle binding response in assay [1] is 252% (inactive). The inhibition is -3.04% (inactive) in [2], 1.47% (inactive) in assay [5] and 7% (inactive) in assay [9]. In assay [3], the superoxide response (% of plate) is 89.2% (inactive). In addition, the aptamer binding inhibition in assay [4] was 1% (inactive). Further, in [6], the response was -2.26% (inactive). The binding (% of control) in assay [7] was 92.8% (inactive). Besides, in assay [8], the efflux inhibition (fraction of control) was -0.01 (inactive). Besides, the differentiation response in [10] is 45% (inactive).
